Assay results as given in PubChem BioAssay (NCI).
The panel holds about 83,000 compounds, 20% with a hit somewhere; the sample as a whole holds those more often.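 Assay: single dose, 48 h. Readout: percent growth (0 = no net growth; negative = cell death). Active: <10.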 Calls of active or inactive are those of the source.

How the values were obtained:
Assay in all cases: NCI-60 one-dose screen, 48 h (100 = growth as untreated, 0 = no growth, -100 = all killed)
Details in all cases: 10 µM unless noted
[1] = test system: SK-MEL-2 melanoma
[2] = test system: EKVX NSCLC
[3] = test system: SN12C renal
[4] = test system: UO-31 renal
[5] = test system: TK-10 renal
[6] = test system: ACHN renal
[7] = test system: CAKI-1 renal
[8] = test system: A498 renal
[9] = test system: CCRF-CEM leukemia
[10] = test system: MOLT-4 leukemia
[11] = test system: SR leukemia
[12] = test system: RPMI-8226 leukemia
[13] = test system: OVCAR-8 ovarian
[14] = test system: OVCAR-5 ovarian
[15] = test system: OVCAR-4 ovarian
[16] = test system: SK-OV-3 ovarian
[17] = test system: IGROV1 ovarian
[18] = test system: OVCAR-3 ovarian
[19] = test system: NCI/ADR-RES ovarian
[20] = test system: HS 578T breast

Measured: growth

CS(=O)(=O)Nc1cc(-c2ccc3ncnc(Nc4ccc5c(cnn5Cc5cccnc5)c4)c3c2)cnc1Cl
active: [17] 3.96%
inactive: [1] 14% | [2] 68.2% | [3] 46.2% | [4] 47.9% | [5] 49% | [6] 75.8% | [7] 40.2% | [8] 19.2% | [9] 32.9% | [10] 24.7% | [11] 21.5% | [12] 54.7% | [13] 75.6% | [14] 49% | [15] 74.6% | [16] 58.4% | [18] 19.2% | [19] 93.2%

O=C(/C=C/c1ccccc1)Nc1ncc(Cc2ccccc2)s1
inactive: [1] 26.1% | [2] 23.2% | [3] 32.4% | [4] 30.4% | [5] 35% | [6] 26.5% | [7] 27.8% | [8] 12.6% | [9] 20.3% | [10] 22.6% | [11] 15.3% | [12] 20.2% | [13] 23.7% | [14] 18.5% | [15] 14.1% | [16] 15.4% | [17] 26.1% | [20] 10.4%
active: [18] -34.1% | [19] 2.68%

COc1ccc(C/C(C)=C(\c2ccc(O)cc2)c2ccc(OCCN3CCCC3)cc2)cc1
inactive: [1] 100% | [2] 101% | [3] 100% | [4] 86.1% | [5] 121% | [6] 97.1% | [7] 97% | [8] 91.7% | [9] 92.3% | [10] 85.3% | [11] 82.4% | [12] 105% | [14] 99.1% | [15] 104% | [16] 100% | [17] 103% | [18] 108% | [20] 101% | [19] 104%

Cc1nc2sc(C(=O)Nc3ccccc3)c(N)c2cc1C(=O)/C=C/c1ccccc1
inactive: [1] 18.4% | [2] 43.2% | [10] 15.3% | [11] 11.7% | [14] 16.6% | [16] 35.4% | [20] 12%
active: [3] -27.1% | [4] -82.6% | [5] -18.1% | [6] 3.7% | [7] -54.1% | [8] 9.65% | [9] 6.14% | [12] -33.9% | [15] 4.43% | [17] -7.01% | [18] -47.5% | [19] -10.7%

COc1ccc2cc(-c3cnc4nonc4n3)ccc2c1
active: [9] 8.1% | [10] 6.87% | [11] 9.96% | [19] -4.57%
inactive: [1] 52.7% | [2] 16.1% | [3] 38.7% | [4] 37.7% | [5] 54.5% | [6] 50.8% | [7] 29.7% | [8] 60.8% | [13] 23.9% | [14] 76% | [15] 50% | [16] 71% | [17] 60.3% | [18] 11.1% | [20] 13.9%

N#C/C(=C\c1ccc(Cl)cc1Cl)C(=O)Nc1ncc(Cc2ccc(Cl)c(Cl)c2)s1
inactive: [1] 88.8% | [2] 96.1% | [3] 92.2% | [4] 65.7% | [5] 80.7% | [6] 47.7% | [7] 52.3% | [8] 101% | [9] 87.7% | [10] 92.9% | [11] 59.6% | [13] 91.6% | [14] 71.5% | [15] 82.8% | [16] 96.6% | [17] 85.6% | [18] 98.9% | [20] 94.3% | [19] 83.2%

Cn1cc(C(=O)c2nc(-c3c[nH]c4ccc(Br)cc34)no2)c2cc(Br)ccc21
inactive: [1] 109% | [2] 60.5% | [3] 80.1% | [4] 67% | [5] 99.9% | [6] 80.9% | [7] 67.4% | [8] 106% | [9] 45.6% | [10] 85% | [12] 86.6% | [14] 82.7% | [16] 87.7% | [17] 69.5% | [18] 92.7% | [20] 80.3% | [19] 56.1%
active: [11] 6.41% | [15] -0.341%

C=C(c1ccc(C(=O)O)cn1)c1cc2c(cc1C)C(C)(C)CCC2(C)C
inactive: [1] 84% | [2] 83.9% | [3] 95.7% | [4] 81.5% | [5] 131% | [6] 91.8% | [7] 87.9% | [8] 80% | [9] 83.5% | [10] 95.7% | [11] 82.7% | [13] 83.7% | [14] 121% | [15] 85.2% | [16] 75.5% | [17] 98.9% | [18] 87.6% | [20] 69.5% | [19] 83.6%

CCOC(=O)c1c(C)nc2ccccc2c1/C=C/c1ccc(OC)cc1
inactive: [1] 64.3% | [2] 54.9% | [3] 79.8% | [4] 52.3% | [5] 85.8% | [6] 58.8% | [7] 56.8% | [8] 77.9% | [9] 56.4% | [10] 26.1% | [11] 56.6% | [12] 41.8% | [14] 89.1% | [15] 54.6% | [16] 76.1% | [17] 66% | [18] 73.9% | [20] 81.6% | [19] 31.2%

COc1ccc(C2=Nc3c(N)ncnc3NC(c3cccc(Nc4ccnc5cc(C(F)(F)F)ccc45)c3)C2)cc1 (stereo not given)
active: [11] 5.09%
inactive: [1] 73.7% | [2] 54% | [3] 63.9% | [4] 45.2% | [5] 95.6% | [6] 78.8% | [7] 61.5% | [8] 65.2% | [9] 42.4% | [10] 19.7% | [12] 11.8% | [14] 92.3% | [15] 67.2% | [16] 69.3% | [17] 66.4% | [18] 78.2% | [20] 55.3% | [19] 65.3%

O=C(N/N=C/c1ccc([N+](=O)[O-])cc1)c1ccc2nc(-c3ccc(Cl)cc3)[nH]c2c1
active: [8] -0.501% | [9] 9.87% | [10] 4.24% | [11] -8.49%
inactive: [1] 66.7% | [2] 49% | [3] 19.6% | [4] 42.6% | [5] 89.8% | [6] 32.3% | [7] 42.7% | [13] 21.6% | [14] 53.2% | [15] 23% | [16] 60.5% | [17] 19.1% | [18] 11.3% | [20] 36.8% | [19] 77.3%

C=CC(C)(O)CC/C=C(\CO)C(=O)OC1C(C)OC(O[C@](C)(C=C)CC/C=C(\CO)C(=O)O[C@H]2C[C@@]3(C(=O)OC4OC(CO)C(O)C(O)C4OC4OC(C)C(OC5OC(CO)C(O)C5O)C(OC5OC(CO)C(O)C(O)C5O)C4O)C(CC2(C)C)C2=CCC4[C@@]5(C)CC[C@H](OC6OC(COC7OC(C)C(O)C(O)C7OC7OCC(O)C(O)C7O)C(O)C(O)C6NC(C)=O)C(C)(C)C5CC[C@@]4(C)[C@]2(C)C[C@H]3O)C(O)C1O (stereo not given in full)
inactive: [12] 41.4% | [14] 11.8% | [19] 17.5%
active: [1] -73.8% | [2] -6.51% | [3] -30.1% | [4] -57.7% | [5] -83% | [6] -87.7% | [7] -70% | [8] -81% | [9] -17.1% | [10] -21.5% | [11] -26.7% | [15] -29.2% | [16] -79.8% | [17] -49.2% | [18] -94% | [20] -31.4%

COc1cc(Nc2ncccc2NC(=O)c2cn(Cc3cccc(Oc4ccccc4)c3)nn2)cc(OC)c1
inactive: [1] 95.7% | [2] 75% | [3] 84.2% | [4] 50.7% | [5] 100% | [6] 86.1% | [7] 83.9% | [8] 76.2% | [9] 84.5% | [10] 59.6% | [11] 40.8% | [12] 71.6% | [14] 107% | [15] 92.7% | [16] 96.2% | [17] 99.3% | [18] 85.3% | [20] 79.3% | [19] 76%

O=S(=O)(c1ccccc1)N1CCCN(c2nc(-c3ccccc3)nc3nc(-c4ccccc4)oc23)CC1
inactive: [1] 108% | [2] 107% | [3] 98.5% | [4] 85.3% | [5] 114% | [6] 104% | [7] 91.7% | [8] 96.9% | [9] 105% | [10] 100% | [11] 104% | [13] 104% | [14] 106% | [15] 105% | [16] 103% | [17] 100% | [18] 117% | [20] 116% | [19] 104%

Cc1ccc(N=Nc2c(N)nn(-c3ccccc3)c2N)cc1
active: [7] -2.05% | [9] 8.89% | [11] -16.6% | [12] -1.12% | [18] 0.588% | [19] -5.12%
inactive: [1] 41.2% | [2] 29.9% | [3] 45.4% | [4] 45.1% | [5] 43.6% | [6] 47.6% | [8] 49.9% | [10] 23.5% | [14] 55.3% | [15] 75% | [16] 37.2% | [17] 48.3% | [20] 36.1%

N#Cc1nc(-c2ccc(F)cc2)oc1S(=O)(=O)N1CCN(c2ccc(F)cc2)CC1
inactive: [1] 90.9% | [2] 113% | [3] 85% | [4] 81.2% | [5] 86% | [6] 77.5% | [7] 100% | [8] 113% | [12] 46.5% | [14] 111% | [15] 105% | [16] 118% | [17] 76% | [18] 91% | [20] 107% | [19] 94.7%
active: [9] 4.6% | [10] 1.8% | [11] 6.45%
